Assay [1] concerns the target Cytochrome P450 1A2 (Homo sapiens) (UniProt P05177). The experiment in a line: p450-cyp1a2 (AID 410; calls by dose curve; note: potency is the fitted concentration of half-maximal effect). In a few lines:
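Human CYP1A2 (20nM) demethylated Luciferin-ME at its Km (100uM) in 100mM KPO4. After 10 min compound preincubation, NADPH regeneration ran the reaction 60 min at room temperature. Luciferin was read by luminescence, normalized to 57 uM furafylline.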

Assay [2] in a line: NFAT Signaling Pathway (AID 444; active = well fitted curve in either direction with a large enough effect, not every such curve was filed as active;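 note: carbachol stimulus at about its EC50 of 1 µM final; % is set by controls: 0 for no effect and ±100 for the full control effect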). The conditions noted are these: Jurkat NFAT-bla M1, carbachol, beta-lactamase ratio, 5 h; at 38 µM (top of the series). In a few lines: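 Read-out: CCF4 FRET ratio (460 nm/530 nm) after 1 h RT dye loading, used for %activity and AC50 from titration series. Cells: Jurkat NFAT-β-lactamase/M1 line, treated with compound plus 1 uM carbachol for 5 h, 37 °C.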

The nature of assay [3]: Stat Signaling Pathway (AID 446; active = well fitted curve in either direction with a large enough effect, not every such curve was filed as active;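 note: ME-180 cervical cancer cells given 40 pM IL-6 alongside compound; SIE-controlled beta-lactamase reporter measured as 460/530 nm FRET emission ratio; % is set by controls: 0 for no effect and ±100 for the full control effect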). The conditions noted are these: ME-180 SIE beta-lactamase reporter, IL-6 stimulated, 5 h; at 38 µM (top of the series). The method in brief: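 ME-180 SIE-bla cells; overnight plating; cpd + IL-6 40 pM, 5 h, 37 C; LiveBLAzer 2.5 h RT; 460/530 nm emission ratio. Normalized to 300 pM IL-6 and 125 nM JAK inhibitor controls.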
Assay [4] has as its target Glucocorticoid receptor (Homo sapiens) (UniProt P04150). The experiment in a line: GR-GFP Redistribution (AID 450;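 active = compounds whose dose series gives a full or clear partial fitted curve of increased nuclear translocation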; note: potency is the fitted concentration of half-maximal effect). The conditions noted are these: U2OS GR-GFP nuclear translocation, laser cytometry, 2 h.
The target is the same in assay [5]. The experiment in a line: GR-EFC Redistribution (AID 451; calls by dose curve; note: potency is the fitted concentration of half-maximal effect). The conditions noted are these: CHO-K1 GR-EFC translocation, beta-gal luminescence, 2 h. In a few lines: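 Translocation of GR-ED fusion to nuclear EA restores b-gal, read by luminescence after 1 h room-temperature detection. Engineered CHO-K1 biosensor cells, 1,000/well, exposed 2 h at 37 C to titrations up to 46 uM final.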

The target in assay [6] is Mitogen-activated protein kinase 10 (Mus musculus) (UniProt Q61831). The experiment in a line: JNK3 AlphaScreen Assay (AID 530; active = well fitted curve in either direction with a large enough effect, not every such curve was filed as active;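 note: kinase came from lysate of stimulated human HepG2 cells; potency is the fitted concentration of half-maximal effect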). In a few lines:
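Room-temperature AlphaScreen kinase assay; pre-activated HepG2 lysate as JNK3 source, biotin-GST-cJun(1-79) substrate, 10 uM ATP, compound 15 min preincubation.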
(Bead proximity is the source of the signal in Alpha formats.)

Assay [7] has as its target Guanine nucleotide-binding protein G(i) subunit alpha-1 (Homo sapiens) (UniProt P63096). The experiment in a line: qHTS Assay for Inhibitors of RGS12 GoLoco Motif Activity (Green Fluorophore) (AID 879).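 Note: 0% = labeled peptide with Gαi1 and full inhibition = labeled peptide alone without protein; negative values mean loss of peptide binding seen as reduced polarization.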 The method in brief:
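Fluorescence polarization assay: 50 nM Gαi1 with 10 nM FITC-labeled RGS12 GoLoco peptide in 10 mM Tris pH 7.5, 150 mM NaCl, 0.1 mM GDP, 0.05% NP40, 10 min at room temperature with compound.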
In general terms: qHTS replaces the single test concentration by a dilution series.

The target of assay [8] is Cytochrome P450 3A4 (Homo sapiens) (UniProt P08684). Briefly: qHTS Assay for Inhibitors and Substrates of Cytochrome P450 3A4 (AID 884). Note: potency is the fitted concentration of half-maximal effect; nearly all actives have a fitted effect of over 50% in size. The method in brief: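 20 nM human CYP3A4 with 25 uM Luciferin-PPXE (at KM) in 200 mM KPO4, preincubated 10 min with compound; NADPH regeneration started a 60 min RT reaction. Luciferin detected by luminescence, normalized to 57 uM ketoconazole as full inhibition.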

For assay [9] the target is unchanged. Briefly: qHTS Assay for Activators of Cytochrome P450 3A4 (AID 885). Note: nearly all actives have a fitted effect of over 65% in size. In a few lines: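 20nM CYP3A4 + 25uM Luciferin-PPXE (=KM), 200mM KPO4; cpd 10 min RT; NADPH regen, 60 min RT; stop w/ detection buffer, 20 min; luminescence. Normalized to 57 uM ketoconazole.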
In assay [10] the target is Cytochrome P450 2D6 (Homo sapiens) (UniProt P10635). Briefly: qHTS Assay for Inhibitors and Substrates of Cytochrome P450 2D6 (AID 891). Note: potency is the fitted concentration of half-maximal effect; nearly all actives have a fitted effect of over 60% in size. In a few lines: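 Human CYP2D6 (5 nM) with 30 uM Luciferin-ME EGE (at Km) in 100 mM KPO4, compound preincubated 10 min, then NADPH regeneration system for 60 min at room temperature. Luciferin read by luminescence; normalized to 1.43 uM quinidine.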

For assay [11], the target named is Cytochrome P450 2C19 (Homo sapiens) (UniProt P33261). Briefly: qHTS Assay for Inhibitors and Substrates of Cytochrome P450 2C19 (AID 899). Note: potency is the fitted concentration of half-maximal effect; nearly all actives have a fitted effect of over 60% in size. In a few lines: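 5nM enzyme + 10uM Luciferin-H EGE (=KM), 50mM KPO4; cpd pin-transferred, 10 min 37C; NADPH regen, 60 min 37C; stopped w/ luciferin detection reagent, 20 min; luminescence. Normalized to 57uM ketoconazole (AC100).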

Assay [12] has as its target Muscarinic acetylcholine receptor M1 (Rattus norvegicus) (UniProt P08482). The experiment in a line: qHTS Assay for Antagonists of Acetylcholine Muscarinic M1 Receptor: Measurement of IP-One Response (AID 944). Note: nearly all actives have a fitted effect of over 75% in size. In a few lines: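 CHO cells expressing rat M1 receptor, recovered overnight, were pre-incubated 10 min with compound, then stimulated 30 min with carbachol at EC80 (200 nM) in LiCl-containing buffer, pH 7.4. IP1 accumulation was read by HTRF (620/665 nm).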

Assay [13] addresses Pyruvate kinase PKM (Homo sapiens) (UniProt P14618). The experiment in a line: qHTS Assay for Inhibitors of Human Muscle Pyruvate Kinase (AID 958). The conditions noted are these: purified human PKM enzyme activity. In a few lines: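 Enzyme was run at intermediate activity so both inhibitors and activators could be detected. ATP formed from ADP and PEP by 0.1 nM human PKM2 during a 1 h room-temperature incubation was quantified by coupled luciferase luminescence.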

For assay [14], the target named is Pyruvate kinase (Leishmania mexicana) (UniProt Q27686). Briefly: qHTS Validation Assay for Activators of Leishmania Mexicana Pyruvate Kinase (AID 959). In a few lines: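 An endpoint luciferase assay: 0.2 nM LmPYK E451W turns over 0.5 mM PEP with 0.1 mM ADP for 1 h at room temperature, pH 7.2, before PKLight addition. Values are normalized to DMSO-only wells.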

Assay [15] deals with Alpha-galactosidase A (Homo sapiens) (UniProt P06280). The experiment in a line: Counterscreen for Glucocerebrosidase Inhibitors: qHTS Assay for Human alpha-Galactosidase at pH 4.5 (AID 992). Note: 0% is about no effect. In a few lines:
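Enzyme at 2 nM final was combined with compound (0.7 nM to 77 uM) and 80 uM 4-methylumbelliferyl alpha-D-galactopyranoside in 50 mM citric acid, 0.005% Tween-20, pH 4.5. After 20 min at room temperature, fluorescence was read (Ex 365/Em 440 nm); AC50 came from Hill fits.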
For orientation: A counterscreen serves to expose hits that act by an unwanted route or on another target.

In assay [16] the target is alpha-glucosidase (Oryza sativa, rice) (UniProt Q653V4). The experiment in a line: Counterscreen for Glucocerebrosidase Inhibitors: qHTS Assay for Rice alpha-Glucosidase at pH 5.0 (AID 997).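 Note: 0% = full activity with enzyme and -100% = basal without enzyme.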 The method in brief:
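Rice alpha-glucosidase (4 nM final) with 400 uM 4-methylumbelliferyl-alpha-D-glucopyranoside in citrate buffer pH 5.0, 20 min at room temperature, stopped at pH 10; fluorescence 365/440 nm, compounds 0.7 nM–77 uM, AC50 from Hill fits.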

Assay [17] has as its target DNA repair nuclease/redox regulator APEX1 (Homo sapiens) (UniProt P27695). The experiment in a line: qHTS Validation Assay for Inhibitors of the Human Apurinic/apyrimidinic Endonuclease 1 (APE1) (AID 1705;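 note: TAMRA fluorescence gain over two minutes as APE1 cuts a quenched THF abasic duplex; % is set by controls: 0 for no effect and ±100 for the full control effect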). The method in brief:
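Human APE1 was preincubated with compound for 15 min at room temperature, then 50 nM (final) THF-abasic double-stranded DNA substrate bearing 5'-TAMRA and 3'-BHQ-2 was added. Incision-driven fluorescence rise (ex 525/em 598 nm) was read kinetically.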

A short description of assay [18]: qHTS for differential inhibitors of proliferation of Plasmodium falciparum line 7G8 (AID 1815).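 Note: potency is the fitted concentration of half-maximal effect; parasite growth measured after three days of incubation.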
A short description of assay [19]: qHTS for differential inhibitors of proliferation of Plasmodium falciparum line GB4 (AID 1816).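 Note: potency is the fitted concentration of half-maximal effect; parasite growth measured after 72 h incubation.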 The conditions noted are these: Potency: Plasmodium falciparum GB4 proliferation inhibition.
A short description of assay [20]: qHTS for differential inhibitors of proliferation of Plasmodium falciparum line 3D7 (AID 1876). Note: potency is the fitted concentration of half-maximal effect.

Where “and” joins values, the source holds several entries; their conditions need not be identical. Equal entries are not always repeated. A number with no mark means an inactive call. Inconclusive results are not listed. Calls of active or inactive are those of the source. Unless noted, calls come from the whole dose curve; as a rule, active = well fitted curve in the direction sought with a large enough effect; inconclusive = small, poorly fitted or top-dose-only effect, or another doubt; inactive = no such curve, though single readings can be large; an effect the other way counts as inactive or inconclusive.

Chain of Glucocorticoid receptor (Homo sapiens) (P04150 whole entry, looked up, the tested form may be a part): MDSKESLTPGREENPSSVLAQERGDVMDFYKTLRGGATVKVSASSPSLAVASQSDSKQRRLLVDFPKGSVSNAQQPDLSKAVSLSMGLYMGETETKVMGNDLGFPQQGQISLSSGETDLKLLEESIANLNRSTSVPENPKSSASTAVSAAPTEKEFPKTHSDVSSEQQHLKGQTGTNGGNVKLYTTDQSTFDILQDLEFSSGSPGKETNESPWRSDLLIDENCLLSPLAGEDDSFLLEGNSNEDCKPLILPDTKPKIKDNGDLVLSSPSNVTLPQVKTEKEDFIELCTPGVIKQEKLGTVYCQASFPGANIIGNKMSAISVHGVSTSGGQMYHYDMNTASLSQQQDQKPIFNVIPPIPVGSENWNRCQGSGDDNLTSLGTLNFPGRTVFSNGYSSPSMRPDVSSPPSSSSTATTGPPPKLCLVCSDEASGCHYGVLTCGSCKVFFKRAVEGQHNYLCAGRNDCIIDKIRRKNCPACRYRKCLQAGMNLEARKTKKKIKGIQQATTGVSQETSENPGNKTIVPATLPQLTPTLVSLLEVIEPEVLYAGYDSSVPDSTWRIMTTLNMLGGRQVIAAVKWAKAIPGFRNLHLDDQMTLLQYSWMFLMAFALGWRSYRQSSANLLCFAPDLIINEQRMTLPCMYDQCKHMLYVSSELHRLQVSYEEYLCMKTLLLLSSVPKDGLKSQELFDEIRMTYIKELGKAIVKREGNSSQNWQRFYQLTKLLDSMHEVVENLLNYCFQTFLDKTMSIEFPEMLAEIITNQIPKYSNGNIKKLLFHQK
Chain of Cytochrome P450 1A2 (Homo sapiens) (P05177 whole entry, looked up): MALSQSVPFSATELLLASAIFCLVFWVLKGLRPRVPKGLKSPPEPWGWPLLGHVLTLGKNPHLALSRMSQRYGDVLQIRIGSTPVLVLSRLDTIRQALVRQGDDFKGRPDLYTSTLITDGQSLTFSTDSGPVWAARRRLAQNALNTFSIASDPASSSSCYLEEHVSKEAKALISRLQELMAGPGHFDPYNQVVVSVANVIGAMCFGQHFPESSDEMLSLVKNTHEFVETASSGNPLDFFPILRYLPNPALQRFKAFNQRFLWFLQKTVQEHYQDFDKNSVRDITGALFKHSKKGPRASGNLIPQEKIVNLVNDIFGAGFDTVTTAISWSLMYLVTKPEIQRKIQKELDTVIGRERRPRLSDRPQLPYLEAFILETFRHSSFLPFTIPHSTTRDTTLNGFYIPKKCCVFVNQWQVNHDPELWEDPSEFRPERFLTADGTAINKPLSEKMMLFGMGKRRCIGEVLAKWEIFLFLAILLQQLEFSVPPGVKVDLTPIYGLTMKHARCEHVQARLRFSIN
Chain of Cytochrome P450 3A4 (Homo sapiens) (P08684 whole entry, looked up): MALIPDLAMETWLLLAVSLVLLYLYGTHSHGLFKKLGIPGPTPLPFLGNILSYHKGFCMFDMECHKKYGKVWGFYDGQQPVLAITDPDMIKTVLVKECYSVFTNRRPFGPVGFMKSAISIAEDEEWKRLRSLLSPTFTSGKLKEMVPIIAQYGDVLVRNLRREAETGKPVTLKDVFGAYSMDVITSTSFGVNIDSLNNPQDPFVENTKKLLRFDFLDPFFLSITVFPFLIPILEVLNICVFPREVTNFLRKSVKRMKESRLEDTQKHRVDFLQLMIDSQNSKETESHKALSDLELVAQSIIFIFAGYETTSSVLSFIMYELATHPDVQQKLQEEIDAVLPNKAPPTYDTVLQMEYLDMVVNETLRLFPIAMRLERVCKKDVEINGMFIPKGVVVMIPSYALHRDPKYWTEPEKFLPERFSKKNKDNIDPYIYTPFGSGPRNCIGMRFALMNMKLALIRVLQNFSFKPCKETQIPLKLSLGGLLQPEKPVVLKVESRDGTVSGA
Chain of Pyruvate kinase PKM (Homo sapiens) (P14618 whole entry, looked up): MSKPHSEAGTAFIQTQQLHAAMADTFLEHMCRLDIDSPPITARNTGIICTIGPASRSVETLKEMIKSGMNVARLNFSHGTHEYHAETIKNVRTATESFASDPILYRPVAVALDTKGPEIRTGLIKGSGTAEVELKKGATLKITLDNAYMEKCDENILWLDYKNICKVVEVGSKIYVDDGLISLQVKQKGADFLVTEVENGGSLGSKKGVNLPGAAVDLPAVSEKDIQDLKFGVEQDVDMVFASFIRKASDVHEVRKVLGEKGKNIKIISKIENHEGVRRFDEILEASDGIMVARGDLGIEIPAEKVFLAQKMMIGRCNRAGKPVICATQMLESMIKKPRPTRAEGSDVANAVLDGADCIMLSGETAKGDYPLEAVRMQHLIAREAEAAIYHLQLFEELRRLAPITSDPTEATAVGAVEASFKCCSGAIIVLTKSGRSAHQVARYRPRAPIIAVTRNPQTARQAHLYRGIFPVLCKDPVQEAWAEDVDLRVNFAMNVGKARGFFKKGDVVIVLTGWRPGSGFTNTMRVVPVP
Chain of DNA repair nuclease/redox regulator APEX1 (Homo sapiens) (P27695 whole entry, looked up): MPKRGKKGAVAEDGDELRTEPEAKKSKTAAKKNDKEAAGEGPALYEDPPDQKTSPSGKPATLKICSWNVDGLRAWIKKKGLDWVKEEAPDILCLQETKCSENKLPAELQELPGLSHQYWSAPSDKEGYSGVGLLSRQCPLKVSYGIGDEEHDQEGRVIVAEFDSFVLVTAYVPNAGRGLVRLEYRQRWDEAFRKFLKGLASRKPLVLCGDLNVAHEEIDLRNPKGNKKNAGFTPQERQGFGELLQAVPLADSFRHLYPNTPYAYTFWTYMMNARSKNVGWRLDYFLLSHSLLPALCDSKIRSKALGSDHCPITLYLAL
Chain of Muscarinic acetylcholine receptor M1 (Rattus norvegicus) (P08482 whole entry, looked up): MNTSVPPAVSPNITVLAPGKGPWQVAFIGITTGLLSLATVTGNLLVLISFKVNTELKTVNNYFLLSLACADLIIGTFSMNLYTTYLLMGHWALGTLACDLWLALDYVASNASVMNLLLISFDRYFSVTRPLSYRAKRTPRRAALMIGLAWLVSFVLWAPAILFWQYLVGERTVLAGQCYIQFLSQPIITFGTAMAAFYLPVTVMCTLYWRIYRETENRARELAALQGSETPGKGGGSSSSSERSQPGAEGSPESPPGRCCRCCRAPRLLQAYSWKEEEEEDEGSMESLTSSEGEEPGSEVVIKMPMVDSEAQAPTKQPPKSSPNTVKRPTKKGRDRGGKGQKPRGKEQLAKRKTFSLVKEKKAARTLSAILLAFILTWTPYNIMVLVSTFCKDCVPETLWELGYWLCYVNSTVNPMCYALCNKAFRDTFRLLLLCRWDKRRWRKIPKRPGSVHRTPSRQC
Chain of Guanine nucleotide-binding protein G(i) subunit alpha-1 (Homo sapiens) (P63096 whole entry, looked up): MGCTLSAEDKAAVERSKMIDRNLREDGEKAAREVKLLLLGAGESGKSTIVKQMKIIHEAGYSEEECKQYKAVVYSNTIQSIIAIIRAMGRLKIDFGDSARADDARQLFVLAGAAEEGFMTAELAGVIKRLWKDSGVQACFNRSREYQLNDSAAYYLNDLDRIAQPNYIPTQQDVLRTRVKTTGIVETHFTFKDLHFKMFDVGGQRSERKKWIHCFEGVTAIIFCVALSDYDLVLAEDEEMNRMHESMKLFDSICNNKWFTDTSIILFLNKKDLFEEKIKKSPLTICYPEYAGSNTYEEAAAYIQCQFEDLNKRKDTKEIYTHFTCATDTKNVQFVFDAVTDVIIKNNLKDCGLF
Chain of Cytochrome P450 2D6 (Homo sapiens) (P10635 whole entry, looked up): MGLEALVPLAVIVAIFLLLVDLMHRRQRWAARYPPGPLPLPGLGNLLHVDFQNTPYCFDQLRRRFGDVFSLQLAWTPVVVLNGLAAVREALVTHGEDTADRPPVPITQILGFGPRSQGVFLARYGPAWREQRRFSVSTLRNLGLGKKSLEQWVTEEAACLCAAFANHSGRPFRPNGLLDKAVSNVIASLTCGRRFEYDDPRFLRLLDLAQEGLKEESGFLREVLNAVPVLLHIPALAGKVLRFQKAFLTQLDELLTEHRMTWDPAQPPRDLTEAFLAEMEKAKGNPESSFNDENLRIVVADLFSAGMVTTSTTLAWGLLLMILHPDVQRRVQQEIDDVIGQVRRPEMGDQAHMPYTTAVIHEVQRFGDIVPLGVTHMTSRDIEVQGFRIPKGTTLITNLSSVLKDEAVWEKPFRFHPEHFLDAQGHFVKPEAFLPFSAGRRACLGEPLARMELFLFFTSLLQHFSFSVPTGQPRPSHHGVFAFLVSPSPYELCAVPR
Chain of Cytochrome P450 2C19 (Homo sapiens) (P33261 whole entry, looked up): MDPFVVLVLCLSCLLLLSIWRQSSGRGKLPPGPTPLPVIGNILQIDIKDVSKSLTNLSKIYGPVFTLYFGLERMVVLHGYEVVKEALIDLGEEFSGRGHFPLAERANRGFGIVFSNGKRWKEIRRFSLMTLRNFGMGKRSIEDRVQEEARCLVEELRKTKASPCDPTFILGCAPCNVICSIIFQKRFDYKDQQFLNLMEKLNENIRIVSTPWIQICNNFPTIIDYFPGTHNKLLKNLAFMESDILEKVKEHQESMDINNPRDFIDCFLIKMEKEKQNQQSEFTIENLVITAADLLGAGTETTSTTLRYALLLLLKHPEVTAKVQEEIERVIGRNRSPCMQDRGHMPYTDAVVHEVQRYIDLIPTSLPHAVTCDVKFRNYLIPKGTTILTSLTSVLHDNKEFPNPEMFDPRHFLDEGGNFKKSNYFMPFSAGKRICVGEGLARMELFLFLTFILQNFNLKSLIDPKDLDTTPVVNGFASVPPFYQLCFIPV
Chain of Alpha-galactosidase A (Homo sapiens) (P06280 whole entry, looked up): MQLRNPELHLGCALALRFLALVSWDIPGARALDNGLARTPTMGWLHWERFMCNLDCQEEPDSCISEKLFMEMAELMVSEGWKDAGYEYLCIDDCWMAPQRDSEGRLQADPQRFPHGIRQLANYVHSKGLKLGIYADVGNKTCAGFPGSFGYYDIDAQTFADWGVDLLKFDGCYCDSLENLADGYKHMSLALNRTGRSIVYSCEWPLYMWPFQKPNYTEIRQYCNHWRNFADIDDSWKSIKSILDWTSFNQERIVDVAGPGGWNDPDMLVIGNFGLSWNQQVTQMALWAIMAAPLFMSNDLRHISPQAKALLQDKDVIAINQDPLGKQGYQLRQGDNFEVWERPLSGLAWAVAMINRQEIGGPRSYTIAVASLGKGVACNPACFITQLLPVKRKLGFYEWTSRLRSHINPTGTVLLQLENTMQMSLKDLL

As for `O=Nc1c(-c2c(O)[nH]c3ccccc23)[nH]c2ccccc12`, the Potency in assay [1] was 200 nM (active) and 31.6 nM (active); in assay [4] it was above 46 µM; in [5] it was above 46 µM; in assay [6], 3.16 µM (active); in assay [8] it was 7.94 µM (active); in [10], 31.6 µM (active). The Potency was 6.31 µM (active) in [11]; 12.6 µM (active) in [13]; 1.26 µM (active) in assay [18]; 0.708 µM (active) in assay [19]; 0.355 µM (active) in assay [20]. The activity change, negative = inhibition in [2] is -23.6%. Moreover, the activity, negative = inhibition in [3] is -75% (active). The molecule was called inactive in [7], in [15] and in assay [16]. The Potency result in [9], in [12], in assay [14] and in [17] was “inactive” each time.

(Values after PubChem BioAssay (NCATS).)
